Test [1] can be described thus: qHTS RealTime-Glo MT Cell Viability Assay in HEK293 cells - 0 hour (AID 1224880). Further: top concentration of the series differs between compounds; nearly all actives have a fitted effect of over 45% in size. An outline of the steps:
(§1)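 Measured as luminescence from the same continuously cultured HEK293 wells at successive time points (0, 8, 16, 24, 32, 40 h) after compound addition. Reagent present from seeding; dosing at 5 h; incubation 37 C.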

A short description of test [2]: A CellTox Green Cytotoxicity Assay to monitor cytotoxicity in HEK293 cells - 32 hour (AID 1224881). Further: nearly all actives have a fitted effect of over 40% in size. Further: potency means the concentration at half of the fitted maximal effect. The essentials: (§2)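 Homogeneous no-lysis format: HEK293 cell suspension mixed with CellTox Green reagent, seeded, incubated 5 h at 37 C/5% CO2, then dosed by pintool with compound in DMSO.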
A short description of test [3]: A CellTox Green Cytotoxicity Assay to monitor cytotoxicity in HepG2 cells - 32 hour (AID 1224883). Further: nearly all actives have a fitted effect of over 50% in size. Further: potency means the concentration at half of the fitted maximal effect. An outline of the steps:
(§3)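 Fluorescent DNA-binding dye, 600 HepG2 cells/well, 5 h preincubation then compound in DMSO; same plates read at 0–40 h, 37 C.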

A short description of test [4]: qHTS RealTime-Glo MT Cell Viability Assay in HepG2 cells - 16 hour (AID 1224885). Further: nearly all actives have a fitted effect of over 50% in size. An outline of the steps:
(§4)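 HepG2 suspension premixed with RealTime-Glo reagents is plated at 600 cells per well and left 5 h at 37 C/5% CO2. Compounds in DMSO then go in, and bioluminescence reflecting viable cell number is recorded over 40 h.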
Background: Quantitative high-throughput screening tests each substance at several concentrations.

The nature of test [5]: qHTS RealTime-Glo MT Cell Viability Assay in HEK293 cells - 24 hour (AID 1224886). Further: nearly all actives have a fitted effect of over 50% in size. Further: potency means the concentration at half of the fitted maximal effect. An outline of the steps: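 Reads taken at 0, 8, 16, 24, 32 and 40 h from the same wells. HEK293 cells (600/well) carried RealTime-Glo reagents from seeding, with compound added after a 5 h settle at 37 C.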
A short description of test [6]: qHTS RealTime-Glo MT Cell Viability Assay in HEK293 cells - 8 hour (AID 1224887). Further: nearly all actives have a fitted effect of over 50% in size. Further: potency means the concentration at half of the fitted maximal effect. The essentials:
as §1

Test [7] is described as follows: A CellTox Green Cytotoxicity Assay to monitor cytotoxicity in HEK293 cells - 16 hour (AID 1224888). Further: nearly all actives have a fitted effect of over 35% in size. Further: potency means the concentration at half of the fitted maximal effect. The essentials:
as §2

Test [8] can be described thus: qHTS RealTime-Glo MT Cell Viability Assay in HepG2 cells - 0 hour (AID 1224889). Further: nearly all actives have a fitted effect of over 50% in size. The essentials:
as §4

Test [9] in a line: A CellTox Green Cytotoxicity Assay to monitor cytotoxicity in HEK293 cells - 8 hour (AID 1224884). Further: nearly all actives have a fitted effect of over 35% in size. Further: potency means the concentration at half of the fitted maximal effect. The essentials:
as §2

Test [10] in a line: A CellTox Green Cytotoxicity Assay to monitor cytotoxicity in HepG2 cells - 0 hour (AID 1224882). Further: nearly all actives have a fitted effect of over 35% in size. The essentials: as §3

Experimental findings from PubChem BioAssay (Tox21) are described below.

Inconclusive results are not listed. Activity calls are given as the source filed them. The call rests on the fitted dose curve; in most records, active means well fitted curve in the direction sought with a large enough effect in the repeat runs; inconclusive means weak or mixed curves; inactive means no such curve, though single readings can be large; an effect the other way counts as inactive or inconclusive.

For the compound `CCOC(=O)C(C)O` (configuration not stated), the Potency entry in test [1], in test [2], in [3], in test [4], in test [5] and in test [6] was “inactive” in each case. Besides, the Potency result in test [7] and in test [8] was “inactive” in each case.
For `C[C@@H]1[C@H](O)[C@@H](C)/C=C/C=C\C=C\C=C\C=C\C=C\C=C\[C@H](O[C@@H]2O[C@H](C)[C@@H](O)[C@H](N)[C@@H]2O)C[C@@H]2O[C@](O)(C[C@@H](O)C[C@@H](O)[C@H](O)CC[C@@H](O)C[C@@H](O)CC(=O)O[C@H]1C)C[C@H](O)[C@H]2C(=O)O` (stereo in doubt), the Potency entry in [1], in [9], in [5], in test [7] and in test [8] was “inactive” each time.
In the case of `C/C(C=O)=C\c1ccccc1`, the Potency result in test [1], in test [10], in test [3], in test [9], in test [4] and in test [5] was “inactive” in each case. The Potency result in [6], in test [7] and in test [8] was “inactive” in each case.
On to `O=C1c2ccccc2C(=O)c2c(O)ccc(O)c21`, for which the Potency entry in test [1], in test [10], in test [4], in [5], in [6] and in test [8] was “inactive” each time. Moreover, the Potency is 24.5 µM (active) in test [3], 27.5 µM (active) in test [9] and 30.9 µM (active) in [7].
As to `CCCCOCCOC(=O)c1cccnc1`, the Potency result in test [2], in test [10], in test [3], in test [9], in [4] and in [5] was “inactive” each time. The Potency entry in [6] and in [7] was “inactive” each time.
Turning to `CCCCC(CC)COS(=O)(=O)O` (configuration not stated), the Potency result in test [1], in test [10], in [3], in test [9], in test [4] and in test [5] was “inactive” throughout. Besides, the Potency result in test [6] and in test [8] was “inactive” throughout.
Regarding `O=C(O)c1ccc(O)cc1O`, the Potency result in test [2], in [10], in test [3], in test [9], in [4] and in test [5] was “inactive” in each case. Also, the Potency entry in [6] and in [7] was “inactive” each time.
Regarding `CCN(CC)c1ccc(C(=C2C=CC(=[N+](CC)CC)C=C2)c2ccc(S(=O)(=O)O)cc2S(=O)(=O)[O-])cc1`, the Potency result in test [1], in test [2], in test [3], in test [4], in test [5] and in [6] was “inactive” in each case. The Potency entry in [7] and in [8] was “inactive” in each case.
`CC(C)(C)C1(CCc2ccc(Cl)cc2)CO1` (configuration not stated): the Potency result in test [1], in [9], in [4], in [5], in test [6] and in [7] was “inactive” in each case. Also, in test [8], the Potency result is “inactive”. Further, in test [2], the Potency is 21.9 µM (active).
Turning to `O=C(O)CNC(=O)c1ccccc1I`, the Potency entry in [1], in [2], in [3], in [4], in [5] and in [6] was “inactive” in each case. Besides, the Potency entry in [7] and in test [8] was “inactive” in each case.
Turning to `CCN(CC)CCOC(=O)C(c1ccccc1)c1ccccc1`, the Potency entry in test [2], in test [10], in [3], in test [9], in [4] and in test [5] was “inactive” each time. In addition, the Potency entry in test [6], in [7] and in test [8] was “inactive” each time.
As for `Cc1cccc2sc(N)nc12`, the Potency entry in test [2], in [10], in test [3], in test [9], in test [4] and in test [5] was “inactive” each time. Also, the Potency entry in [6] and in test [7] was “inactive” in each case.
In the case of `CC(C)(C)C(O)/C=C/c1ccc2c(c1)OCO2` (configuration not stated), the Potency result in [1], in test [2], in [3], in [4], in [5] and in test [7] was “inactive” throughout. For the same compound, the Potency entry in test [8] is “inactive”.
With `COc1cc(NS(=O)(=O)c2ccc(N)cc2)nc(C)n1`, the Potency result in [2], in test [10], in test [3], in test [9], in [4] and in [5] was “inactive” each time. Moreover, the Potency entry in [6], in [7] and in test [8] was “inactive” each time.
For the compound `COc1cc(C(C)=O)ccc1OCCCN1CCC(c2noc3cc(F)ccc23)CC1`, the Potency result in [1], in [2], in test [9], in test [7] and in test [8] was “inactive” throughout. In addition, the Potency in test [5] and in [6] was 9.52 µM (active) each time.
As for `CCCCCCOC(=O)CCCCC`, the Potency entry in test [1], in test [2], in test [3], in [9], in test [5] and in test [6] was “inactive” in each case. Also, the Potency entry in test [7] and in [8] was “inactive” each time.
